# Inconclusive results are not listed. A call without a number means that no potency is given here. Calls of active or inactive are those of the source. Unless noted, calls follow the shape of the dose curve; as a rule, active = well fitted curve in the direction sought with a large enough effect; inconclusive = small, poorly fitted or top-dose-only effect, or another doubt; inactive = no such curve, though single readings can be large; an effect the other way counts as inactive or inconclusive.
# Experiments:
# [1] = qHTS Assay for Identification of Small Molecule Agonists for Thrombopoietin (TPO) Signaling Pathway (AID 917); details: TPO signaling pathway reporter cells, agonist qHTS, stimulated with TPO at its EC50; series mostly up to 38.5 µM
# In short: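 IL-3-dependent murine pro-B Ba/F3 cells, stably transfected with human TPO receptor and GpIIb-promoter luciferase, are incubated 24 hrs at 37 C with test compound and 26 pM TPO; luciferase signal is read after 10 min at room temperature.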
# [2] = biological target: Pyruvate kinase (Leishmania mexicana) (UniProt Q27686); assay: qHTS Validation Assay for Inhibitors of Leishmania Mexicana Pyruvate Kinase (AID 945); details: purified L. mexicana pyruvate kinase, enzyme activity, E451W mutant enzyme; series mostly up to 57.5 µM
# Sequence of Pyruvate kinase (Leishmania mexicana) (Q27686 2-499 E452W): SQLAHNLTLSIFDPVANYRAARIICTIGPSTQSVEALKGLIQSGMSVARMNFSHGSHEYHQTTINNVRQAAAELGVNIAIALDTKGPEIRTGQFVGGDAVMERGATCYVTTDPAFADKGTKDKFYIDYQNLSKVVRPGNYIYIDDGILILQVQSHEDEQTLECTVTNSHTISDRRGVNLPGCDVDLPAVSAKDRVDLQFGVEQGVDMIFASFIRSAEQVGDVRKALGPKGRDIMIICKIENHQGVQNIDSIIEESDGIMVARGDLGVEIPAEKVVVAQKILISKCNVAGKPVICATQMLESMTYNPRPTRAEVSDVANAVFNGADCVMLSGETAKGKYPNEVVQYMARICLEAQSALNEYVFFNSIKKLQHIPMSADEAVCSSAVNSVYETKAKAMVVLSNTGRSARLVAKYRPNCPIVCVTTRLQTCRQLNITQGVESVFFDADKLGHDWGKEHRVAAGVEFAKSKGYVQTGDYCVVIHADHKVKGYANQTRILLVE
# In short: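 The enzyme is a highly purified E451W mutant of LmPYK used at 0.2 nM. It converts 0.5 mM PEP and 0.1 mM ADP over 1 h at room temperature; product ATP is quantified by luciferase luminescence relative to DMSO controls.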
# [3] = biological target: Pyruvate kinase PKM (Homo sapiens) (UniProt P14618); assay: qHTS Assay for Activators of Human Muscle Pyruvate Kinase (AID 954; active = well fitted curve in the direction sought with a large enough effect, not every such curve was filed as active); details: purified human muscle pyruvate kinase, luciferase-coupled luminescence, 1 h; series mostly up to 57.5 µM
# Sequence of Pyruvate kinase PKM (Homo sapiens) (P14618 whole entry, looked up): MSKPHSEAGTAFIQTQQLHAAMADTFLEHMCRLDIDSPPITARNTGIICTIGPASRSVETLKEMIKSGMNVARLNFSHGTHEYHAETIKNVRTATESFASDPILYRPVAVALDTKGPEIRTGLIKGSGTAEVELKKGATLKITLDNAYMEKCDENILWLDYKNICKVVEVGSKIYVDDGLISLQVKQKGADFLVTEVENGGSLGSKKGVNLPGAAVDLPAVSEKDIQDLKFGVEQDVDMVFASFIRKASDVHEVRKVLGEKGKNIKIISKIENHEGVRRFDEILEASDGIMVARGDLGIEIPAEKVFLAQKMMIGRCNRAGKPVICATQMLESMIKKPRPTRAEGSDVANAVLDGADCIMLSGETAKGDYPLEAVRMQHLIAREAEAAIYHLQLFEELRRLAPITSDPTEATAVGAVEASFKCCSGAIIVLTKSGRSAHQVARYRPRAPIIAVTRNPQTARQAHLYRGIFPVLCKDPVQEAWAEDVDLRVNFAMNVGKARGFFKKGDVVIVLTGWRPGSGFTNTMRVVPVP
# In short: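 Enzyme was run at intermediate activity so both inhibitors and activators could be detected. ATP formed from ADP and PEP by 0.1 nM human PKM2 during a 1 h room-temperature incubation was quantified by coupled luciferase luminescence.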
# [4] = Confirmation and Secondary Assay for Modulators of Hemoglobin Beta Chain Splicing at IVS2 705 locus (AID 930); details: HeLa EGFP-705 splicing reporter, GFP fluorescence, 48 h; series mostly up to 46.1 µM;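 also: HeLa cells stably expressing the EGFP-705 splicing reporter; GFP fluorescence per well restored by corrected splicing of the IVS2-705 intron in EGFP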
# In short: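 Splice-correction reporter: EGFP cDNA split by beta-globin intron 2 bearing the 705 mutation, stably in HeLa. Compound incubation 2 days, 37C; fluorescent objects 5-250 µm summed per well.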
# [5] = MultiTox-Fluor Cytotoxicity Assay - LYMP1-001 - Dead Cells (AID 946); details: LYMP1-001 lymphoblastoid cells, dead-cell protease fluorescence; series mostly up to 92.2 µM;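 also: cells exposed to compound for 16 h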; also: potency is read from the fitted curve at half-maximal effect
# In short: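 In this qHTS, 15 uM tetraoctylammonium bromide defined 100% and DMSO defined basal activity. Lymphoblastoid cells (LYMP1-001, 2500 per well) received compound for 16 hr at 37 C before a fluorogenic dead-cell substrate readout at 485/520 nm.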
# [6] = MultiTox-Fluor Cytotoxicity Assay - LYMP1-001 - Live Cells (AID 947); details: LYMP1-001 lymphoblastoid cells, live-cell protease fluorescence viability; series mostly up to 92.2 µM
# [7] = Cell Viability - LYMP1-002 - Assay at 16 hr (AID 948); details: LYMP1-002 lymphoblastoid cell viability; series mostly up to 92.2 µM
# In short: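 In this qHTS, lymphoblastoid LYMP1-002 cells (human) receive compounds for 16 hr at 37 C. Viability is taken from CellTiter-Glo ATP luminescence, and AC50 derives from standard Hill fits.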
# [8] = MultiTox-Fluor Cytotoxicity Assay - LYMP1-002 - Live Cells (AID 955); details: LYMP1-002 lymphoblastoid live-cell protease fluorescence viability; series mostly up to 46.1 µM;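 also: cells exposed to compound for 16 hours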
# In short: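 Read-out is live-cell protease activity (cell-permeant GF-AFC substrate, fluorescence Ex/Em=405/510), where a decrease indicates acute toxicity. Human lymphoblastoid cells were treated 16 hours at 37 C in a concentration series, and AC50 values came from standard Hill modelling.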
# [9] = biological target: Muscarinic acetylcholine receptor M1 (Rattus norvegicus) (UniProt P08482); assay: qHTS Assay for Antagonists of Acetylcholine Muscarinic M1 Receptor: Kinetic Measurement of Intracellular Calcium Response (AID 943); details: M1-expressing cells, kinetic intracellular calcium fluorescence; series mostly up to 35.3 µM;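 also: Fluo-4 calcium signal as peak divided by basal fluorescence over 4 min; nearly all actives have a fitted effect of over 75% in size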
# Sequence of Muscarinic acetylcholine receptor M1 (Rattus norvegicus) (P08482 whole entry, looked up): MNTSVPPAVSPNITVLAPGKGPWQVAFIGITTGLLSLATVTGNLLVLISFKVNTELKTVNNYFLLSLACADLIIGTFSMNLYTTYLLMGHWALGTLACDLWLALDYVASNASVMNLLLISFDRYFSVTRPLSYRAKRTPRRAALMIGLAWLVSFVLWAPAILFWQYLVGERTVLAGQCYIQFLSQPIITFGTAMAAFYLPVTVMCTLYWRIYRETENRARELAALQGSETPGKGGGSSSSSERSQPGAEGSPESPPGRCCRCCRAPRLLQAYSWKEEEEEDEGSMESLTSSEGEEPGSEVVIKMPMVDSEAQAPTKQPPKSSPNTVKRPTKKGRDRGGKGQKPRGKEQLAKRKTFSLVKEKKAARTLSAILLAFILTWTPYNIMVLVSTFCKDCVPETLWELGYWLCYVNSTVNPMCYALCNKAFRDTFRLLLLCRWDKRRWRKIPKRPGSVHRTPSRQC
# In short: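 Rat M1-CHO cells, 2000/well, overnight → Fluo-4 no-wash dye with probenecid, 1 h 37C → compound 10 min, room temp → basal read 6 s → carbachol EC80 (100 nM) → 4 min kinetic read; peak/basal.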
# [10] = biological target: Muscarinic acetylcholine receptor M1 (Rattus norvegicus) (UniProt P08482); assay: qHTS Assay for Antagonists of Acetylcholine Muscarinic M1 Receptor: Measurement of IP-One Response (AID 944); details: CHO-M1 cells, IP-One HTRF, antagonist mode; series mostly up to 46.1 µM; also: nearly all actives have a fitted effect of over 75% in size
# Source text: NIH Molecular Libraries Screening Centers Network [MLSCN]
# NIH Chemical Genomics Center [NCGC]
# Acetylcholine muscarinic M1 receptor is a G-protein coupled receptor (GPCR) coupling to the Gq G protein. It is mainly expressed in brain and functionally related to the learning and memory processes. The agonists of this receptor have the potential for the treatment of Alzheimer's disease and cognitive impairments associated with Schizophrenia.
# Upon an activation of the M1 receptor, phosholipase C (PLC) is activated to produce inositol 1,4,5-trisphosphate (IP3) and diacyl glycerol (DAG). […] For compound screen, the changes in intracellular free Ca2+ concentration can be measured by the fluorescence calcium dye such as Fura-2, Fluo-3 and Fluo-4 with a fluorescence kinetic plate reader. IP1 or total IPs including IP1, IP2 and IP3 are usually measured as an alternative method for assessing the function of Gq-coupled GPCRs. We have applied a time-resolved fluorescence based (TR-FRET) IP1 assay in which an IP1 specific antibody is used to detect the labeled IP1 tracer. […]
# The resuspended frozen cells were plated at 3 ul/well with 2000 cells in the black, tissue culture treated, clear bottom 1536-well plates. […] After 10 min incubation at the room temperature, the assay plates were measured in the HTRF detection mode in ViewLux plate reader (Ex=337 nm. Em(1)=620 and Em(2)=665 nm) […]
structure (smiles),measurement,setting,value
COc1ccc(CCNC[C@H](O)c2ccc(O)cc2)cc1OC,outcome,[1],inactive
same,outcome,[2],inactive
same,outcome,[3],inactive
CC1=C(/C=C/C(C)=C/C=C/C(C)=C/C=C/C=C(C)/C=C/C=C(C)/C=C/C2=C(C)CCCC2(C)C)C(C)(C)CCC1,outcome,[4],inactive
CC1=C2[C@@H]([C@H](C)CC[C@H]2/C=C(\C)C(=O)O)[C@H](O)C1,Potency,[5],inactive
same,outcome,[6],inactive
same,outcome,[7],inactive
same,outcome,[8],inactive
IC(I)I,Potency,[5],inactive
same,outcome,[6],inactive
same,outcome,[7],inactive
same,outcome,[8],inactive
Nc1ccn([C@H]2CS[C@@H](CO)O2)c(=O)n1,Potency,[5],inactive
same,outcome,[6],inactive
same,outcome,[7],inactive
same,outcome,[8],inactive
Nc1c(Br)cc(Br)cc1CNC1CCC(O)CC1 (stereo not given),outcome,[4],inactive
CC(C)=O,Potency,[5],inactive
same,outcome,[6],inactive
same,outcome,[7],inactive
same,outcome,[8],inactive
CCCCCCCC/C=C\CCCCCCCC(=O)O,Potency,[5],inactive
same,outcome,[7],inactive
same,outcome,[8],inactive
Oc1cc(O)c2c(c1)OC(c1ccc(O)c(O)c1)C(O)C2 (stereo not given),outcome,[4],inactive
CC[N+](C)(C)Cc1ccccc1Br,outcome,[2],inactive
same,outcome,[3],inactive
NC(=O)c1ncn(C2OC(CO)C(O)C2O)n1 (stereo not given),outcome,[4],inactive
CC(C)(C)NC(=O)[C@@H]1C[C@@H]2CCCC[C@@H]2CN1C[C@@H](O)[C@H](Cc1ccccc1)NC(=O)[C@H](CC(N)=O)NC(=O)c1ccc2ccccc2n1,Potency,[5],50.1 µM (active)
CC1=C(/C=C/C(C)=C/C=C/C(C)=C/C=C/C=C(C)/C=C/C=C(C)/C=C/C2=C(C)C(=O)CCC2(C)C)C(C)(C)CCC1=O,outcome,[4],inactive
C=CCSSSCC=C,outcome,[4],inactive
CCCCC/C=C\C/C=C\CCCCCCCC(=O)O,Potency,[5],inactive
same,outcome,[7],inactive
same,outcome,[8],inactive
C[C@@H]1CCC2[C@@H](C)[C@@H](O)O[C@@H]3O[C@@]4(C)CC[C@@H]1[C@@]23OO4 (stereo not given in full),outcome,[4],inactive
CN=C(NC#N)Nc1ccc(C2=NNC(=O)C[C@@H]2C)cc1,outcome,[1],inactive
same,outcome,[9],inactive
same,outcome,[10],inactive
same,outcome,[2],inactive
same,outcome,[3],inactive
CC(O)CO (stereo not given),Potency,[5],inactive
same,outcome,[6],inactive
same,outcome,[7],inactive
same,outcome,[8],inactive
CCCC(=O)Nc1ncnc2c1ncn2C1OC2COP(=O)(O)OC2C1OC(=O)CCC (stereo not given),outcome,[4],inactive
CC1=C(/C=C/C(C)=C/C=C/C(C)=C/CO)C(C)(C)CCC1,outcome,[4],inactive
same,outcome,[7],inactive
same,outcome,[8],inactive
CCCCCCCC(=O)O,Potency,[5],inactive
same,outcome,[6],inactive
same,outcome,[7],inactive
same,outcome,[8],inactive
CC(C(=O)O)c1ccc(N2Cc3ccccc3C2=O)cc1 (stereo not given),outcome,[4],inactive
CCOc1ccc2c(c1)C(C)=CC(C)(C)N2,outcome,[4],inactive
same,Potency,[5],inactive
same,outcome,[6],inactive
same,outcome,[7],inactive
same,outcome,[8],inactive
CCC(=O)NCCC1CCc2ccc3c(c21)CCO3 (stereo not given),outcome,[4],inactive
Cc1ccccc1,Potency,[5],inactive
same,outcome,[6],inactive
same,outcome,[7],inactive
same,outcome,[8],inactive
O=C(O)CCC(=O)C(=O)O,Potency,[5],inactive
same,outcome,[6],inactive
same,outcome,[7],inactive
same,outcome,[8],inactive
O=CCCCC=O,Potency,[5],inactive
same,outcome,[7],inactive
same,outcome,[8],inactive
O=S(=O)(O)O,Potency,[5],inactive
same,outcome,[6],inactive
same,outcome,[7],inactive
same,outcome,[8],inactive
CN1Cc2c(N)cccc2C(c2ccccc2)C1 (stereo not given),outcome,[4],inactive
CCOC(C)=O,Potency,[5],inactive
same,outcome,[6],inactive
same,outcome,[7],inactive
same,outcome,[8],inactive
O=C(O)CN(CCN(CC(=O)O)CC(=O)O)CC(=O)O,outcome,[4],inactive
